Active and inactive are the calls of the source.
Assays:
[1] = tested on: Plasmodium falciparum Sir2 (PF13_0152, Sir2A); assay: Plasmodium falciparum Sir2A binding compounds – biochemical, small-molecule microarray, 635 nm fluorescence, primary screen (AID 1098); settings: fluorescence 635 nm, higher = more signal;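 note: score merges spot fluorescence intensity with its signal-to-noise ratio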
[2] = probe aDKK1 binding to arrayed compounds – biochemical, biotinylated probe, 635/667 nm fluorescence, primary screen (AID 1099); settings: small-molecule microarray, higher = more signal;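 note: score merges 667nm spot fluorescence with signal to noise across triplicate slides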
[3] = probe aCHRDL2 binding to arrayed compounds – biochemical, biotinylated probe, 635/667 nm fluorescence, primary screen (AID 1100); settings: small-molecule microarray, higher = more signal
[4] = change in splice reporter luminescence, either direction, cell-based, HEK293, spliceosome inhibition project, primary screen (AID 1101); settings: HEK293 splicing luciferase reporter, 24 h, higher = more signal, called active from +8 up or from −8 down;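 note: HEK293 cells carrying a splicing-competent luciferase reporter gene; test concentration not given here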
[5] = target: Fibroblast growth factor 10 (Homo sapiens) (UniProt O15520); assay: compounds binding fibroblast growth factor 10 – biochemical, small-molecule microarray, 635 nm fluorescence, primary screen (AID 1102); settings: FGF10 binding, fluorescence 635 nm, higher = more signal
[6] = tested on: glycogen synthase kinase-3 (GSK3A per assay name; protocol says GSK3B); assay: compounds binding glycogen synthase kinase-3 – biochemical, small-molecule microarray, 635 nm fluorescence, GSK3A, primary screen (AID 1103); settings: fluorescence 635 nm, higher = more signal; note: the record names both GSK3A and GSK3B
[7] = target: Epidermal growth factor receptor (Homo sapiens) (UniProt P00533); assay: compounds binding epidermal growth factor receptor – biochemical, small-molecule microarray, 635 nm fluorescence, primary screen (AID 1104); settings: EGFR binding, higher = more signal;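 note: score merges 667 nm emission intensity with spot signal to noise over triplicate slides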
[8] = target: Follistatin-related protein 3 (Homo sapiens) (UniProt O95633); assay: compounds binding follistatin-related protein 3 – biochemical, small-molecule microarray, 635 nm fluorescence, primary screen (AID 1105); settings: FSTL3 binding, higher = more signal;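 note: score merges emission near 667 nm and signal to noise per printed spot across three slides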
[9] = target: Dickkopf-related protein 1 (Homo sapiens) (UniProt O94907); assay: small molecules binding DKK1 protein – biochemical, small-molecule microarray, 635 nm fluorescence scan, primary screen (AID 1106); settings: higher = more signal;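 note: score merges emission near 667 nm with signal to noise over three replicate slides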
[10] = tested on: Inhibin beta A chain (activin A); assay: small molecules binding activin A – biochemical, small-molecule microarray, 635 nm fluorescence scan, primary screen (AID 1107); settings: INHBA, higher = more signal;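 note: mouse activin A protein probed at 4.33 µg/mL on printed slides; score merges bound-protein fluorescence near 667 nm with spot signal-to-noise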
[11] = tested on: Human papillomavirus type 1a protein E7 (residues 44-93); assay: small molecules binding HPV E7 44-93 – biochemical, small-molecule microarray, residues 44-93, 635 nm fluorescence, primary screen (AID 1108); settings: fluorescence 635 nm, higher = more signal;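 note: E7 fragment applied at 1 µg/mL in TBST for 1 h at 4 C; score combines spot fluorescence with its signal to noise ratio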
[12] = hepatitis C replication reporter changes, two-sided – Huh7 cells, luciferase reporter, HCV replication inhibitor project, primary screen (AID 1109); settings: Huh7 HCV replicon luciferase reporter, 48 h; higher = more signal;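 note: huh7 hepatoma cells harbouring a luciferase neomycin HCV replicon reporter; luciferase luminescence as measure of HCV replicon replication; test concentration not given here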
[13] = target: Left-right determination factor 2 (Homo sapiens) (UniProt O00292); assay: small molecules binding LEFTY2 protein – biochemical, small-molecule microarray, 635 nm fluorescence scan, primary screen (AID 1110); settings: higher = more signal
[14] = target: Calmodulin-1 (Homo sapiens) (UniProt P0DP23); assay: small molecules binding calmodulin-1 with EGTA – biochemical, small-molecule microarray, Cy5-labelled CALM1, profiling panel (AID 1111); settings: Cy5-CALM1 binding fluorescence, higher = more signal;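 note: labelled calmodulin applied in Tris saline Tween buffer holding calcium plus EGTA and DTT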
[15] = target: Calmodulin-1 (Homo sapiens) (UniProt P0DP23); assay: small molecules binding Ca-loaded calmodulin-1 – biochemical, small-molecule microarray, Cy5-labelled CALM1, plus calcium, artefact control for SMM control-protein annotation, profiling panel (AID 1112); settings: Cy5-CALM1 binding fluorescence, higher = more signal;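 note: score merges spot fluorescence with signal to noise from triplicate slides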
[16] = probe aWnt5a binding to arrayed compounds – biochemical, biotinylated probe, 635/667 nm fluorescence, primary screen (AID 1113); settings: small-molecule microarray, higher = more signal;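 note: score merges 667 nm fluorescence intensity with signal-to-noise per printed feature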
[17] = probe aShh binding to arrayed compounds – biochemical, biotinylated probe, 635/667 nm fluorescence, primary screen (AID 1114); settings: small-molecule microarray, higher = more signal;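 note: probe is biotin-labelled aShh protein from a stem cell growth factor screen; measures binding of labelled protein to compounds printed on the slide; score merges feature fluorescence at 667 nm with signal-to-noise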
[18] = probe aNog binding to arrayed compounds – biochemical, biotinylated probe, 635/667 nm fluorescence, primary screen (AID 1115); settings: small-molecule microarray, higher = more signal;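 note: probe is biotinylated aNog protein used at 0.15 µg/mL for 1 h at 4 C; z-score combines 667 nm fluorescence of each spot with its signal to noise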
[19] = target: Torsin-1A-interacting protein 1 (Homo sapiens) (UniProt Q5JTV8); assay: compound microarray binding of lysate hLAP1 – cell lysate, small-molecule microarray, COS7 lysate, 635/667 nm fluorescence, primary screen (AID 1116); settings: 635 nm fluorescence, higher = more signal
[20] = target: Alpha-bungarotoxin (Bungarus multicinctus) (UniProt P60615); assay: compounds binding labelled alpha-BTX control protein – biochemical, small-molecule microarray, Alexa647 label, 635/667 nm fluorescence, artefact control for SMM control protein annotation, profiling panel (AID 1117); settings: alpha-BTX-A647 binding fluorescence, higher = more signal
Chain of Alpha-bungarotoxin (Bungarus multicinctus) (P60615 whole entry, looked up): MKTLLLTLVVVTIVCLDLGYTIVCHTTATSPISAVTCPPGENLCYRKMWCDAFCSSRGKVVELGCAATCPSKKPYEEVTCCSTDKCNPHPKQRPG

Chain of Dickkopf-related protein 1 (Homo sapiens) (O94907 whole entry, looked up): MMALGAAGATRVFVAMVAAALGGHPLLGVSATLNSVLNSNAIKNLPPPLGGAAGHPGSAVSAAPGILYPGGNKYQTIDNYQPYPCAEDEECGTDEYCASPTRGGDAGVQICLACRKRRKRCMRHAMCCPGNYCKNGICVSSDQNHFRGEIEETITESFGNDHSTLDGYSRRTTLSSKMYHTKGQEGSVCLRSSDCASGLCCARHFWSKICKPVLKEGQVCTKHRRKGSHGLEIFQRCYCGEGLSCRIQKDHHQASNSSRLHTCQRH
Chain of Follistatin-related protein 3 (Homo sapiens) (O95633 whole entry, looked up): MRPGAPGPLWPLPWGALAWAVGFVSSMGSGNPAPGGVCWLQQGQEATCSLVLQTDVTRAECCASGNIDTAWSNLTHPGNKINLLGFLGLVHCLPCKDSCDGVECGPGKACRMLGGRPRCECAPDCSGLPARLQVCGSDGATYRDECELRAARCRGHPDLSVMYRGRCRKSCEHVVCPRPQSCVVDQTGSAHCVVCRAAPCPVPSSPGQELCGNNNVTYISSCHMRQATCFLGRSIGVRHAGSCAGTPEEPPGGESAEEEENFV
Chain of Fibroblast growth factor 10 (Homo sapiens) (O15520 whole entry, looked up): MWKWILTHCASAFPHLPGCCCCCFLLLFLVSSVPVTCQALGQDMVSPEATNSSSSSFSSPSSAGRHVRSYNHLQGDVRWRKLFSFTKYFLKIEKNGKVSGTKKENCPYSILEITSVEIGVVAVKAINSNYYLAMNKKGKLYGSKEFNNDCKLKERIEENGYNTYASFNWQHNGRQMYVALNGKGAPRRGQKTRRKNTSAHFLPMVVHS
Chain of Torsin-1A-interacting protein 1 (Homo sapiens) (Q5JTV8 whole entry, looked up): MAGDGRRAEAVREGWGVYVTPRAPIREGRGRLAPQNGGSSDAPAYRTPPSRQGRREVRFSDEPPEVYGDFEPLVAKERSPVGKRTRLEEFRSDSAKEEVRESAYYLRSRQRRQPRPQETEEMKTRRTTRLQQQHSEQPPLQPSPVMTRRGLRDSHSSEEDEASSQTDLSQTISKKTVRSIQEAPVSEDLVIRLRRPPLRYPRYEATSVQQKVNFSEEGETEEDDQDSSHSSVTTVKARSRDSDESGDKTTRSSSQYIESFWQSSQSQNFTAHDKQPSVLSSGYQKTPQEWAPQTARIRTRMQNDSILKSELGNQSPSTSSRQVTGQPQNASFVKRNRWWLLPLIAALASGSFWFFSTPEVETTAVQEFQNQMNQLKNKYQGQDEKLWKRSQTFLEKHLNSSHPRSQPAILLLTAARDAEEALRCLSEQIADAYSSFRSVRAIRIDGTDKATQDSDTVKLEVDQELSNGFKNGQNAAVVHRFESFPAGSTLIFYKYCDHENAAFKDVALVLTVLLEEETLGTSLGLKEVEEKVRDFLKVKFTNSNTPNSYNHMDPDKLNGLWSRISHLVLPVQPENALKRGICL
Chain of Left-right determination factor 2 (Homo sapiens) (O00292 whole entry, looked up): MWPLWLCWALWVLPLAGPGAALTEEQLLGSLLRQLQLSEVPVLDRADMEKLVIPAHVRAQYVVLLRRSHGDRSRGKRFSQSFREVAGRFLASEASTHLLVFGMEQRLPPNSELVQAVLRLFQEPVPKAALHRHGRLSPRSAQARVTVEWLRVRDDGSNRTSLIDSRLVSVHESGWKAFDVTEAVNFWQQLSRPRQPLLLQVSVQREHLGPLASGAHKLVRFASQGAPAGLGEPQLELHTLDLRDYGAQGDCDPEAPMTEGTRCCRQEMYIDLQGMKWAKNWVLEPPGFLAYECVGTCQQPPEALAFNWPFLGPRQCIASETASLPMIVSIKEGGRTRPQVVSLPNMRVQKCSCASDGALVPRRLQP
Chain of Epidermal growth factor receptor (Homo sapiens) (P00533 whole entry, looked up): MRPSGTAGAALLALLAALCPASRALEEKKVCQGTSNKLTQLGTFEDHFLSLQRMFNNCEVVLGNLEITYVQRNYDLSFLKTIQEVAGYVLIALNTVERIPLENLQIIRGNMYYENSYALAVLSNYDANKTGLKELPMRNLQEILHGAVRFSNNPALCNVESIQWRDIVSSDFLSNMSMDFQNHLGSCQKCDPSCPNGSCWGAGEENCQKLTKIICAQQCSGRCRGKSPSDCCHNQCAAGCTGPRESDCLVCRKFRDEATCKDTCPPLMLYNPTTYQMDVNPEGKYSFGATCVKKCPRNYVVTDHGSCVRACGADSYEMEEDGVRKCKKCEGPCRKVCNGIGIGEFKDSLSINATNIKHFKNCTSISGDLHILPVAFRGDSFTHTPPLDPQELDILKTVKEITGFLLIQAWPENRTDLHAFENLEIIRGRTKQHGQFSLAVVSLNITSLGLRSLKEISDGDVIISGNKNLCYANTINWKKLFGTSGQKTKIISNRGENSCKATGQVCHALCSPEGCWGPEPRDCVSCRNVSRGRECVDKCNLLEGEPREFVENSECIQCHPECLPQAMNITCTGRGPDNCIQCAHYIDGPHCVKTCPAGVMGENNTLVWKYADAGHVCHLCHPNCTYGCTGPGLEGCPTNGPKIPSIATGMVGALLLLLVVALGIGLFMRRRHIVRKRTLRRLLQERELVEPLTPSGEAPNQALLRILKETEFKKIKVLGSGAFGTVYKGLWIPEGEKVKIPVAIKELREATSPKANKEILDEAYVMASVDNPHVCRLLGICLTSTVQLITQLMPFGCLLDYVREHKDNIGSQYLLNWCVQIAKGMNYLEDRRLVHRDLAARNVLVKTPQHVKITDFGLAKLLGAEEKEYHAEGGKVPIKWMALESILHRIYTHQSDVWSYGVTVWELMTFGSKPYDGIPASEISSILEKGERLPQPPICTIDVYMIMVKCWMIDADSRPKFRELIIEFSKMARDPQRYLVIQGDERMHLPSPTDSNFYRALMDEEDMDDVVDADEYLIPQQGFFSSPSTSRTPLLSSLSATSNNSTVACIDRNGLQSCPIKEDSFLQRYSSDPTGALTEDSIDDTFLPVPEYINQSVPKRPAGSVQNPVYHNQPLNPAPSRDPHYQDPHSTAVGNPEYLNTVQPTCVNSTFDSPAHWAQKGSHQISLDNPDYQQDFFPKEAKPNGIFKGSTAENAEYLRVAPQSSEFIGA

| SMILES | composite z-score [1] | composite z-score [2] | composite z-score [3] | z-score [4] | composite z-score [5] | composite z-score [6] | composite z-score [7] | composite z-score [8] | composite z-score [9] | composite z-score [10] | composite z-score [11] | z-score [12] | composite z-score [13] | composite z-score [14] | composite z-score [15] | composite z-score [16] | composite z-score [17] | composite z-score [18] | composite z-score [19] | composite z-score [20] |
| --- | --- | --- | --- | --- | --- | --- | --- | --- | --- | --- | --- | --- | --- | --- | --- | --- | --- | --- | --- | --- |
| O=C(NCCN1CCOCC1)[C@@H]1c2ccccc2C(=O)N(Cc2ccccc2C(F)(F)F)[C@H]1c1ccc(CO)cc1 | 0.99 | -0.745 | -0.31 | -0.422 (inactive) | -0.393 | 0.0726 | -1.11 | -0.708 | -1.28 | -0.735 | 1.01 | -0.513 | -1.45 | -0.804 | -0.56 | -0.145 | -0.73 | 0.0703 | -0.851 | -0.755 |
| [N-]=[N+]=Nc1ccccc1C[C@@]1(C(=O)NCC(O)CO)N=C(c2ccc(OCCCO)cc2)O[C@@H]1c1ccccc1 (stereo not given in full) | 0.973 | 0.262 | 0.9 | -0.0949 (inactive) | -0.134 | 0.119 | -1.16 | -0.932 | -1.17 | 0.0121 | 0.355 | -0.688 | -1.28 | 0.754 | 0.0985 | 0.0431 | 0.151 | 0.0308 | 1.48 | -0.422 |
| O=C(NCc1ccccc1)[C@@H]1c2ccccc2C(=O)N(Cc2cc(C(F)(F)F)cc(C(F)(F)F)c2)[C@H]1c1ccc(CO)cc1 | 0.569 | 0.0477 | 0.184 | 0.000819 (inactive) | 1.13 | 1.25 | 0.171 | 1.04 | 0.517 | 0.277 | 1.38 | 0.0626 | 0.446 | 0.288 | -0.823 | 0.0257 | -0.0011 | -0.213 | 0.517 | 0.556 |
| O=C1N(CCS(=O)(=O)c2ccccc2)c2ccccc2C[C@]12N=C(c1ccc(OCCCO)cc1)O[C@@H]2c1ccccc1 | 1.23 | 0.924 | 0.775 | 0.276 (inactive) | 1.02 | 1.19 | 0.468 | 1.34 | 1.01 | 0.865 | 1.42 | -1.74 | 0.845 | 2.28 | 0.565 | 0.0704 | -0.0146 | 0.217 | 1.93 | 1.91 |
| CN1C(=O)[C@@H]2[C@@H](CC(COc3ccccc3)=C3[C@@H](CCc4ccccc4)OB(O)C[C@@H]32)C1=O | 1.11 | -0.003 | 0.0414 | 0.341 (inactive) | 0.311 | -0.557 | -0.133 | 0.128 | 0.109 | 0.515 | -0.0599 | -0.595 | -0.194 | 0.0212 | 0.662 | -0.156 | 0.691 | -0.0172 | 0.0197 | 1.4 |
| O=C1O[C@H](c2ccccc2)[C@H](c2ccccc2)N2[C@H]1[C@@H](C(=O)O)[C@]1(C(=O)Nc3ccc(C#CCCO)cc31)[C@H]2c1ccc(OCCO)cc1 | -0.164 | 0.564 | 0.834 | -0.155 (inactive) | 1.12 | 1.27 | 0.0453 | 0.446 | 0.488 | 1.31 | 1.12 | -0.534 | 0.453 | 1.05 | 0.532 | -0.0472 | -0.0769 | 0.133 | 1.65 | 2.47 |
| COc1ccc([Si](C)(C)[C@H]2[C@H](CC(=O)N3Cc4ccccc4C[C@H]3CO)O[C@@]3(C(=O)N(C)c4c(Br)cc(C)cc43)[C@@H]2C)cc1 | 0.842 | -0.149 | -0.246 | -1.97 (inactive) | 1.19 | 0.332 | 0.552 | 1.09 | 0.474 | 0.96 | 1.31 | -5.13 | 0.205 | 0.0634 | -0.113 | -0.102 | -0.164 | -0.238 | 0.656 | 0.803 |
| COC(=O)C1(Cc2ccccc2)C=C2C(=C(C)C(=O)C2C)CN1 (stereo not given) | 1.66 | 1.21 | 1.22 | 1.44 (inactive) | 0.231 | -0.333 | -0.362 | 0.513 | -0.424 | 1.43 | -0.706 | 0.0597 | -0.479 | 1.92 | 0.536 | -0.0644 | -0.0035 | 1.68 | 1.8 | 0.242 |
| C=CCOC(=O)[C@@H]1[C@H]2C(=O)O[C@H](c3ccccc3)[C@H](c3ccccc3)N2[C@H](c2ccc(OCCOC(=O)[C@H]3C[C@H]4C(=O)N5CCC[C@H]5C(=O)N4[C@H]3c3cccc(OCCO)c3)cc2)[C@@]12C(=O)Nc1ccc(I)cc12 | 1.56 | -0.0777 | 0.0879 | 0.388 (inactive) | 1.05 | 1.24 | 1.08 | 1.42 | 1.06 | -0.0842 | 0.195 | -0.898 | 1.19 | -0.0165 | 0.0231 | -0.0566 | 0.138 | 0.373 | 1.09 | 0.659 |
| O=C1C2C=CC(C(O)c3ccc([N+](=O)[O-])cc3)N(Nc3ccccc3F)C2C(=O)N1c1ccccc1 (stereo not given) | 1.22 | 0.912 | 0.941 | 1.02 (inactive) | 0.436 | 0.351 | -0.0558 | 0.313 | -0.516 | 0.941 | 0.395 | -0.288 | -0.303 | 0.865 | 0.378 | 0.0919 | 0.0442 | 1.01 | 1.55 | 1.06 |
| CO[C@H]1O[C@H](CO)[C@@H](OC(=O)Nc2ccccc2-c2ccccc2)[C@H](OC(=O)Nc2ccccc2)[C@H]1OC(=O)Nc1ccccc1 | 1.43 | 0.821 | 0.886 | -0.299 (inactive) | 1.45 | 1.33 | 0.41 | 1.41 | 0.993 | 0.352 | 0.922 | -2.49 | 0.732 | 1.27 | -0.144 | 0.169 | 0.269 | 0.225 | 1.07 | 1.64 |
